Source: PubChem BioAssay (NCATS)
Inconclusive results are not listed. A call without a number means that no potency is given here. A number with no mark means an inactive call. Activity calls are given as the source filed them. Calls come from the whole dose curve; as a rule, active = well fitted curve in the direction sought with a large enough effect; inconclusive = small, poorly fitted or top-dose-only effect, or another doubt; inactive = no such curve, though single readings can be large; an effect the other way counts as inactive or inconclusive.

Key:
[1] = molecular target: Rap guanine nucleotide exchange factor 3 (Homo sapiens) (UniProt O95398); experiment: Confirmatory qHTS for antagonist of cAMP-regulated guanine nucleotide exchange factor 3 (EPAC1) (AID 1645880); note: nearly all actives have a fitted effect of over 55% in size; note: potency is the fitted concentration of half-maximal effect
In short: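 Nucleotide exchange uses 100 nM EPAC1, 250 nM RAP1B-BODIPY-GDP and 50 uM GDP, with compounds in a concentration-titration series. After 5 min at room temperature, fluorescence (480 nm ex/540 nm em) is read every 5 min for 30 min. Data are normalized to control ATA and DMSO.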

[2] = molecular target: Rap guanine nucleotide exchange factor 3 (Homo sapiens) (UniProt O95398); experiment: Confirmatory qHTS for agonist of cAMP-regulated guanine nucleotide exchange factor 3 (EPAC1) (AID 1645881); note: nearly all actives have a fitted effect of over 75% in size; note: potency is the fitted concentration of half-maximal effect;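 for activation: EPAC1 catalysed release of BODIPY-GDP from Rap1B seen as fluorescence loss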
[3] = molecular target: Rap guanine nucleotide exchange factor 4 (Homo sapiens) (UniProt Q8WZA2); experiment: Confirmatory qHTS for agonist of cAMP-regulated guanine nucleotide exchange factor 4 (EPAC2) (AID 1645884);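 note: nucleotide exchange releases bodipy-GDP from Rap1 and this lowers its fluorescence; nearly all actives have a fitted effect of over 65% in size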; note: potency is the fitted concentration of half-maximal effect
[4] = molecular target: Rap guanine nucleotide exchange factor 4 (Homo sapiens) (UniProt Q8WZA2); experiment: Confirmatory qHTS for antagonist of cAMP-regulated guanine nucleotide exchange factor 4 (EPAC2) (AID 1645885); note: nearly all actives have a fitted effect of over 25% in size; note: potency is the fitted concentration of half-maximal effect
[5] = molecular target: Rap guanine nucleotide exchange factor 3 (Homo sapiens) (UniProt O95398); experiment: Counterscreen qHTS for antagonist of cAMP-regulated guanine nucleotide exchange factor 3 (EPAC1) (AID 1645888);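 note: fluorescence loss as bound BODIPY-GDP is released from Rap1B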
In short: (§1)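 Measured: fluorescence of BODIPY-GDP bound to Rap1B, which falls as exchange proceeds. Conditions include 50 uM competing GDP, 5 and 30 min reads, and a later cAMP challenge for antagonist detection.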

[6] = molecular target: Rap guanine nucleotide exchange factor 3 (Homo sapiens) (UniProt O95398); experiment: Counterscreen qHTS for agonist of cAMP-regulated guanine nucleotide exchange factor 3 (EPAC1) (AID 1645889); note: nearly all actives have a fitted effect of over 40% in size; note: potency is the fitted concentration of half-maximal effect
In short: as §1

Rap guanine nucleotide exchange factor 3 (Homo sapiens), sequence (O95398 whole entry, looked up): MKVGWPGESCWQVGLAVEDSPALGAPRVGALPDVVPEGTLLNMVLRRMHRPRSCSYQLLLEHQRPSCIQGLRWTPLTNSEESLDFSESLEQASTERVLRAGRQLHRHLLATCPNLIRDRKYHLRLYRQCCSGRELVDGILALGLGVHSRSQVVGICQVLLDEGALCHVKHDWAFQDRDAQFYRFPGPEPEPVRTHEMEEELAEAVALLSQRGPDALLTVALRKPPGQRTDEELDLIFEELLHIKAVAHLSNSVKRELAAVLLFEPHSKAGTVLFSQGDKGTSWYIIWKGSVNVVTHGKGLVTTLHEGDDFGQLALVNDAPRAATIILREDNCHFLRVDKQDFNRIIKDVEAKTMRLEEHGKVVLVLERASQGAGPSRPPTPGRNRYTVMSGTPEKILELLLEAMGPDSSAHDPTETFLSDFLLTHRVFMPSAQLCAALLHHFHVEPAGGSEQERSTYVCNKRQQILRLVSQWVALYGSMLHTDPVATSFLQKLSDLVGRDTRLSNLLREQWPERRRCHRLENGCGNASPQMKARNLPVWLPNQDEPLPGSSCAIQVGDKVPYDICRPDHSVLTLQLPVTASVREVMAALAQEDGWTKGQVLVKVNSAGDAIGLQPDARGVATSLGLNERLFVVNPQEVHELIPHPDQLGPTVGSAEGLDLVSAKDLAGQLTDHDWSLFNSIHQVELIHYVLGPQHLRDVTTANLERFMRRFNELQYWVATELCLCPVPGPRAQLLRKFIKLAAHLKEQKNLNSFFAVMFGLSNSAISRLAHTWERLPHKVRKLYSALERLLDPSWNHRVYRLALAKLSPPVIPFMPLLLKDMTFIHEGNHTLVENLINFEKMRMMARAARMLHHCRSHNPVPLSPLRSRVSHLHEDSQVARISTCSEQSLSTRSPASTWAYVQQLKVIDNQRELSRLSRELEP
Rap guanine nucleotide exchange factor 4 (Homo sapiens), sequence (Q8WZA2 whole entry, looked up): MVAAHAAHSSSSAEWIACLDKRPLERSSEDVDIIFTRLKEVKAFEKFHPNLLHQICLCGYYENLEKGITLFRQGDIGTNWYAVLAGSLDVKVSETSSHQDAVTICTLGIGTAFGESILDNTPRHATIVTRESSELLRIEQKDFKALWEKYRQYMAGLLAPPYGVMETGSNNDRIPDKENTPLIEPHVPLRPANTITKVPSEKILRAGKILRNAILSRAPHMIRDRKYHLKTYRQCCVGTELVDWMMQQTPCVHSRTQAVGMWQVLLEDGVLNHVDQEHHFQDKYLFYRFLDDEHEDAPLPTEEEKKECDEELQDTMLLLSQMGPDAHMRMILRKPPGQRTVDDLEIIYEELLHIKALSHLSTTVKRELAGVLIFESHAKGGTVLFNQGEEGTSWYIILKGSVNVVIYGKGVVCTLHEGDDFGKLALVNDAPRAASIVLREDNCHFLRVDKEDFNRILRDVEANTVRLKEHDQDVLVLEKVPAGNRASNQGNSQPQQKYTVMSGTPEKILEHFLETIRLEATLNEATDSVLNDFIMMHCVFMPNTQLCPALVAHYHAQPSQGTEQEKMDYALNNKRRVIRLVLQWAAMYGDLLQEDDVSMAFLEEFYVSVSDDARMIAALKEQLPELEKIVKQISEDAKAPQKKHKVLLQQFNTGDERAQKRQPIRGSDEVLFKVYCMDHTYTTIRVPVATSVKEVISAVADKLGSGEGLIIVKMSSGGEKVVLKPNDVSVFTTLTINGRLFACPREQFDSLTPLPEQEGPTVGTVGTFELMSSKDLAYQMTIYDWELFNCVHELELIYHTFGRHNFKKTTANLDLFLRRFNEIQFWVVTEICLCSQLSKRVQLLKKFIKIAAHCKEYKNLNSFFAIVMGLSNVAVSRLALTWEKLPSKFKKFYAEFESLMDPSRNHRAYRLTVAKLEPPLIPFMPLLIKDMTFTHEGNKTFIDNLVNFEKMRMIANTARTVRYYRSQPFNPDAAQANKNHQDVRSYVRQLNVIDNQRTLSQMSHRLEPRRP

Structure (SMILES) | Potency [1] | Potency [2] | Potency [3] | Potency [4] | Potency [5] | Potency [6] | activation [3] | activity change, negative = inhibition [5] | activation [6] | outcome [4]
CCCCn1c(N)c(N(CC(C)C)C(=O)C2CCN(S(=O)(=O)c3ccc(C)c(C)c3)CC2)c(=O)[nH]c1=O | inactive | inactive | inactive | inactive | inactive | inactive | – | – | – | –
CCOC(=O)N1CCN(C(=O)c2cc(S(=O)(=O)N3CCc4ccccc43)ccc2OC)CC1 | inactive | inactive | inactive | inactive | inactive | inactive | – | – | – | –
N#CC(C(=O)NCc1ccco1)c1nc2ccccc2nc1N1CCOCC1 (stereo not given) | inactive | inactive | – | inactive | – | – | 4.26% [at 17.1 µM, percent relative to cAMP agonist control] | -11.6% [at 30.8 µM] | 19.4% [at 30.8 µM] | –
CCC(=O)C1=C(c2cccc([N+](=O)[O-])c2)N(C(=O)CC)n2c(nnc2-c2ccccc2)S1 | inactive | inactive | inactive | inactive | inactive | inactive | – | – | – | –
CCCN1C(=O)c2cc(C(=O)Nc3ccccc3CC)ccc2C1O (stereo not given) | inactive | inactive | inactive | inactive | inactive | inactive | – | – | – | –
COc1cc(/C=C2\SC(=S)N(C(C(=O)O)c3ccccc3)C2=O)ccc1O (stereo not given) | 47.8 µM (active) | inactive | inactive | 42.6 µM (active) | inactive | inactive | – | – | – | –
NS(=O)(=O)c1ccc(CCNC(=O)c2ccc3nccnc3c2)cc1 | 47.8 µM (active) | inactive | inactive | inactive | inactive | inactive | – | – | – | –
CSCCC(NS(=O)(=O)c1ccc2c(c1)oc(=O)n2C)C(=O)NC1CCCc2ccccc21 (stereo not given) | inactive | inactive | inactive | inactive | inactive | inactive | – | – | – | –
O=C(Nc1cc(-c2ccccc2)sc1C(=O)O)c1cccc(F)c1 | 47.8 µM (active) | inactive | inactive | inactive | inactive | inactive | – | – | – | –
CC1(C(=O)NS(=O)(=O)c2ccc(Cl)s2)CCN1C(=O)C1(c2ccccc2)CCCC1 (stereo not given) | 37.9 µM (active) | inactive | inactive | 8.49 µM (active) | inactive | inactive | – | – | – | –
O=C(CC[C@H]1O[C@@H](n2ccc(=O)[nH]c2=O)[C@H](O)[C@@H]1O)NCc1cccc2ccccc12 | inactive | inactive | inactive | inactive | inactive | inactive | – | – | – | –
Cc1ccc(C2(C)NC(=O)N(CC(=O)Nc3ccccc3N3CCCCC3)C2=O)cc1 (stereo not given) | inactive | inactive | inactive | inactive | inactive | inactive | – | – | – | –
CO/N=C(/COc1ccc(F)cc1)c1ccc(OC)cc1 | inactive | inactive | – | inactive | – | – | -0.137% [at 17.1 µM, percent relative to cAMP agonist control] | -12% [at 30.8 µM] | 2.57% [at 30.8 µM] | –
CC(=O)NC(c1ccco1)c1cc(Cl)c2cccnc2c1O (stereo not given) | inactive | inactive | inactive | inactive | inactive | inactive | – | – | – | –
CCOCCCn1c(=N)c(C(=O)NC(C)c2ccccc2)cc2c(=O)n3cccc(C)c3nc21 (stereo not given) | inactive | inactive | inactive | inactive | inactive | inactive | – | – | – | –
COc1ccc(CCNC(=O)CCCCCn2c(SCC(N)=O)nc3cc4c(cc3c2=O)OCO4)cc1OC | inactive | inactive | inactive | inactive | inactive | inactive | – | – | – | –
O=C(O)c1cccc(NC(=O)c2cn(-c3ccccc3)nc2-c2cc3ccccc3o2)c1 | 50.1 µM (active) | inactive | – | inactive | – | – | 0.161% [at 17.1 µM, percent relative to cAMP agonist control] | -4.75% [at 30.8 µM] | 16.8% [at 30.8 µM] | –
O=C(CCC(=O)N1CCSc2ccccc21)NCc1cccc(Cl)c1 | inactive | inactive | – | inactive | – | – | 1.67% [at 17.1 µM, percent relative to cAMP agonist control] | 1.86% [at 30.8 µM] | 22.1% [at 30.8 µM] | –
CCOC(=O)C1=C(C)N=C2SC=C(C)N2C1c1ccc(OC)cc1 (stereo not given) | inactive | inactive | inactive | inactive | inactive | inactive | – | – | – | –
COCCNC(=O)c1ccc2c(c1)N(Cc1ccc(C(F)(F)F)cc1)C(=O)c1ccccc1S2 | inactive | inactive | inactive | inactive | inactive | inactive | – | – | – | –
CCC(C)NC(=O)Cn1c(=O)n(CCCCCC(=O)Nc2ccccc2)c(=O)c2sccc21 (stereo not given) | inactive | inactive | inactive | inactive | inactive | inactive | – | – | – | –
CC1CCc2c(sc(NC(=O)Cc3ccccc3)c2C(=O)Nc2ccc(Cl)cc2)C1 (stereo not given) | inactive | inactive | inactive | inactive | inactive | inactive | – | – | – | –
CC(C)CCNC1c2ccccc2C(=O)N1Cc1ccccc1 (stereo not given) | inactive | inactive | – | inactive | – | – | 11.2% [at 17.1 µM, percent relative to cAMP agonist control] | -10.7% [at 30.8 µM] | 2.24% [at 30.8 µM] | –

Structure (SMILES) | Potency [1] | Potency [2] | Potency [3] | Potency [4] | Potency [5] | Potency [6] | activation [3] | activity change, negative = inhibition [5] | activation [6] | outcome [4]
CN1C(=O)/C(=C\c2ccc(N(C)C)cc2)OC1=S | inactive | inactive | inactive | inactive | inactive | 15.8 µM (active) | – | – | – | –
COC(=O)c1cc2sc(Cl)cc2n1Cc1c(C)cc(C)cc1C | inactive | inactive | inactive | inactive | inactive | inactive | – | – | – | –
CCOC(=O)c1cnc2ccccc2c1Nc1cccc(OC)c1 | inactive | inactive | inactive | – | inactive | inactive | – | – | – | inactive [at 12.7 µM]
CC(C)CCOc1ccc(C2(C)NC(=O)N(CN3CCOCC3)C2=O)cc1 (stereo not given) | inactive | inactive | inactive | inactive | inactive | inactive | – | – | – | –
Nc1nc(NCC(=O)O)nc(NCc2ccccc2)c1[N+](=O)[O-] | inactive | inactive | inactive | inactive | inactive | inactive | – | – | – | –
O=[N+]([O-])c1cc(-c2ccccc2)cc([N+](=O)[O-])c1O | 75.7 µM (active) | inactive | inactive | 42.6 µM (active) | inactive | inactive | – | – | – | –
COc1ccc(OC)c(/C=c2\sc3nc(-c4cccs4)nn3c2=O)c1 | inactive | 89.1 µM (active) | 100 µM (active) | inactive | inactive | inactive | – | – | – | –
COc1cc2c(cc1OC)-c1cc(NC3CCCCC3)nc(=O)n1CC2 | inactive | inactive | – | inactive | – | – | -2.19% [at 17.1 µM, percent relative to cAMP agonist control] | 14.4% [at 30.8 µM] | 2.97% [at 30.8 µM] | –
Cc1cc2oc(=O)c3c(c2cc1OC(=O)c1ccco1)CCCC3 | inactive | inactive | inactive | inactive | inactive | inactive | – | – | – | –
CCOC(=O)C1CCN(C(=O)c2cccc(S(=O)(=O)N(CC)c3ccccc3)c2)CC1 | inactive | inactive | inactive | inactive | inactive | inactive | – | – | – | –
Cc1cc(S(=O)(=O)Nc2ccccc2C)ccc1F | inactive | inactive | inactive | 13.5 µM (active) | inactive | inactive | – | – | – | –
CN(C)CCCN(C(=O)COc1ccc(Cl)cc1)c1nc2cc3c(cc2s1)OCCO3 | inactive | inactive | inactive | inactive | inactive | inactive | – | – | – | –
Cc1ccc(CNC(=O)c2ccc3c(=O)[nH]c4c(C(=O)NCC5CCCO5)sc(=S)n4c3c2)cc1 (stereo not given) | 84.9 µM (active) | inactive | inactive | inactive | inactive | inactive | – | – | – | –
Cc1ccn2cc(CNC(=O)c3cccs3)nc2c1 | inactive | inactive | inactive | inactive | inactive | inactive | – | – | – | –
CCCOc1ccccc1Cn1c(=O)oc2ccccc21 | inactive | inactive | inactive | 9.53 µM (active) | inactive | inactive | – | – | – | –
Cc1cccc(CN2[C@@H](CC(C)C)COCCS2(=O)=O)c1 | inactive | inactive | inactive | inactive | inactive | inactive | – | – | – | –
CC(C)OC(=O)c1c(-c2ccccc2)c(-c2ccccc2)nn(C)c1=O | inactive | inactive | inactive | inactive | inactive | inactive | – | – | – | –
CCOc1nc(C)cc(C)c1S(=O)(=O)c1ccc(Cl)cc1 | inactive | inactive | – | inactive | – | – | -7.98% [at 17.1 µM, percent relative to cAMP agonist control] | 0.426% [at 30.8 µM] | 9.26% [at 30.8 µM] | –
O=C(O)CN1C(=O)/C(=C\c2cccc(OCc3ccc(Cl)cc3Cl)c2)SC1=S | 44.7 µM (active) | inactive | – | 0.301 µM (active) | – | – | 19.7% [at 17.1 µM, percent relative to cAMP agonist control] | -5.98% [at 30.8 µM] | 8.88% [at 30.8 µM] | –
CCCCNC(=O)c1ccc2nc(-c3ccco3)c(-c3ccco3)nc2c1 | 7.94 µM (active) | inactive | – | inactive | – | – | 3.07% [at 17.1 µM, percent relative to cAMP agonist control] | -2.83% [at 30.8 µM] | 11.8% [at 30.8 µM] | –
Cc1sc(N)c(C(=O)c2ccccc2Cl)c1C | inactive | inactive | inactive | 19 µM (active) | inactive | inactive | – | – | – | –
COc1ccc(N2CCN(C(=O)CCc3ccccc3OC)CC2)cc1 | inactive | inactive | inactive | inactive | inactive | inactive | – | – | – | –
